This is part of a sample that, as a whole, favours compounds with a hit. Of some 83,000 tested, about 20% had one in any assay.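 Negative percent growth values reflect cell death: -40 means 40% of the cells present at the start died, and -100 means all died.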 Active and inactive are the calls of the source.

For this experiment, the system named is HCT-116 colon. Briefly: NCI-60 one-dose screen, 48 h (100 = growth as untreated, 0 = no growth, -100 = all killed). As to conditions: 10 µM unless noted. The method, then: Growth inhibition of the HCT-116 human tumor cell line is measured as a screen for anti-cancer activity. Cells are grown in 96 well plates and exposed to the test compound for 48 hours. Compounds are tested at a single concentration, which is 10^-5 M for most compounds. The reported endpoint is percent growth (GI% or GIPRCNT), where numbers from 0 - 100% represent growth inhibition, and numbers from -100% - 0 represent cell death. For example, a value of 40 represents 60% growth inhibition. A value of 0 means no net growth occurred over the course of the experiment. A value of -40 indicates 40% of cells at the beginning of the experiment died by the end of the experiment. A value of -100 means all cells are dead at the end of the experiment.
NCI-60 Human Tumor Cell Lines Screen was performed using the standard one-dose NCI protocol, which is described in more detail at https://dtp.cancer.gov/discovery_development/nci-60/default.htm.
Compounds with GIPRCNT values below 10 were considered active. Activity score was based on GIPRCNT using the following formula: […]
Score is 0 for GIPRCNT values of 100 or above, 50 for GIPRCNT values of 0, and 100 for GIPRCNT values of -100.
For the molecule `COc1ccc(/C=C\c2cc(OC)c(OC)c(OC)c2)cc1NC(=O)/C=C/c1cc(OC)c(OC)c(OC)c1`, the growth is 44.6% (inactive).
For `Cc1ccc(S(=O)(=O)C(Cl)(Cl)Cl)cc1`, the growth was 87.3% (inactive).
Under `O=C(O)C(Cl)(Cl)C(F)(F)F` stands 105% (inactive); under `CC[S][Hg][Cl]`, 106% (inactive).
`Cc1ccc(S(=O)(=O)F)cc1C(=O)O`: the growth was 111% (inactive).
As to `CC(=O)OC1C(OC/C2=C/C3[C@@H](C(C)C)CC=C(C)[C@@H]3CC(OC(=O)/C=C/c3cn(C)cn3)[C@]3(C)C=C[C@@]2(O)O3)OCC(O)C1O` (stereo not given in full), the growth is 4.11% (active).
As for `CCNc1nc(Cl)nc(NCC)n1`, the growth is 88.1% (inactive).
Consider `CCOC(=O)CCN(C)C1=Nc2ccc(Cl)cc2C(c2ccccc2)=[N+]([O-])C1`, for which the growth was 112% (inactive).
Turning to `COc1ccc(/C(C)=C(\c2ccc(OCCN3CCOCC3)cc2)c2ccc(OC(=O)Cc3ccccc3)cc2)cc1`, the growth was 104% (inactive).
As for `C=CCCCCCCCCC(=O)[O-].C=CCCCCCCCCC(=O)[O-].[Zn+2]`, the growth is 101% (inactive).
For `CC(C)(N)Cc1ccccc1`, the growth is 101% (inactive).
In the case of `COc1cccc(C=NC(Cc2cnc[nH]2)C(=O)O)c1O` (stereo not given), the growth was 97.8% (inactive).
`COC(=O)[C@@H](C)C[C@H](Cc1ccc(F)cc1)NC(=O)c1csc([C@@H](C[C@H](C(C)C)N(C)C(=O)[C@@H](NC(=O)[C@H]2CCCCN2C)C2CC2)OC(C)=O)n1`: the growth is 3.44% (active).
In the case of `COc1ccc(N(CC(=O)NCCC[Te]c2ccccc2)C(=O)CCSC2=C(C)C(=O)c3ccccc3C2=O)cc1`, the growth was -65.1% (active).
As to `CCCOC(=O)N[C@H]1CCc2c(Br)c(OC)c(OC)c(OC)c2-c2ccc(SC)c(=O)cc21`, the growth was -12.6% (active).
As for `CCOP(=O)(Cc1ccc(C#N)cc1)OCC`, the growth was 84.5% (inactive).
In the case of `C[C@]12CC[C@@H]3c4ccc(Oc5nc(N6CC6)nc(N6CC6)n5)cc4CC[C@H]3[C@@H]1CCC2=O`, the growth is 26.7% (inactive).
Under `CC1CN1CCCCN1CC1C` (stereo not given) stands 95.7% (inactive).
In the case of `O=C(Nc1ccc(Cl)cc1)Nc1nccs1` it was 41.2% (inactive); in that of `O=C(c1cccc(O)c1O)c1cn(Cc2ccc(F)cc2)c2cccc(O)c12`, 30.7% (inactive); in that of `O=C(N/N=C\c1ccc(N(CCCl)CCCl)cc1)c1cccc([N+](=O)[O-])c1`, 97% (inactive).
As for `CNC12C3C4C1C1C2C3C41C(=O)N[C@H](C(=O)N(C)[C@H](C[C@@H](OC(C)=O)c1nc(C(=O)N[C@@H](Cc2ccccc2)C[C@H](C)C(=O)OC)cs1)C(C)C)C1CC1` (stereo not given in full), the growth was 2.93% (active).
For `Cn1cc(-c2csc(-c3cn(CCCCN4CCCCC4)c4ccccc34)n2)c2cccnc21`, the growth is -90.4% (active).
Turning to `COC1CC2c3ccccc3C1C(C)=[N+]2C` (stereo not given), the growth was 103% (inactive).
With `CC1=C([Te]c2ccc(O)cc2)C(=O)c2ccccc2C1=O`, the growth is -63.4% (active).
On to `O=C1CC2(CC3(Cl)C(Cl)=C(Cl)C2(Cl)C3(Cl)Cl)C(=O)O1` (stereo not given), for which the growth is 91.1% (inactive).
Regarding `C[C@]12CCc3sc(-c4cccc(F)c4)nc3C1=CC[C@@H]1[C@@H]2CC[C@]2(C)C(=O)CC[C@@H]12`, the growth is 0.513% (active).
As to `CC[C@H](C)[C@H](NC(=O)c1ccccn1)C(=O)N(C)[C@H](C[C@@H](OC(C)=O)c1nc(C(=O)N[C@@H](Cc2ccccc2)C[C@H](C)C(=O)OC)cs1)C(C)C`, the growth was 9.41% (active).
Regarding `CCCCCCCCC(CO)NCCc1ccccc1` (stereo not given), the growth is 78.8% (inactive).
In the case of `Cn1cc(-c2csc(-c3cn(CCN4CCOCC4)c4ccccc34)n2)c2cccnc21`, the growth is 72.9% (inactive).
`O=P1(NCCCl)OCCCN1CCCl` (stereo not given): the growth was 106% (inactive).
With `O=[N+]([O-])c1cc(I)cc([N+](=O)[O-])c1`, the growth was 94.8% (inactive).
In the case of `CC12CCC3C(CCC4Cc5[nH]c6ccccc6c5CC43C)C1CCC2O` (stereo not given) it was 23.3% (inactive); in that of `O=C(O)c1c(Cl)n(Cc2ccc(O)cc2)c2ccc(O)cc12`, 95% (inactive); in that of `CCCCCN(CCCCC)CC(O)c1cc(Cl)ccc1OC` (stereo not given), 4.09% (active).
As for `COC(=O)[C@@H](C)C[C@H](Cc1ccccc1)NC(=O)c1cccc([C@@H](C[C@H](C(C)C)N(C)C(=O)[C@@H](NC(=O)[C@H]2CCCCN2C)C(C)C)OC(C)=O)n1`, the growth is 2.54% (active).
For `CC(C)CCC(=O)O[C@H]1CC[C@H]2[C@@H]3CCC4=CC(=O)CC[C@]4(C)[C@H]3CC[C@]12C`, the growth is 99.8% (inactive).
Take `CC1=C(O)[C@@](C)(CCCCC[C@H](C)CCCCc2ccc(O)cc2)OOC1=O`: the growth was 88.6% (inactive).
Consider `CCOc1ccccc1C(=O)OCC(Cl)(Cl)Cl`, for which the growth is 105% (inactive).
Consider `O=[N+]([O-])c1c(Br)sc(Br)c1[N+](=O)[O-]`, for which the growth is -85.2% (active).

For the origin of these results see PubChem BioAssay (NCI).
